Hit rate of the full screen: of about 69,000 compounds, about 8,600 (12%) showed an effect of 50% or more. The sample as a whole holds a higher share of strong results than the screen did.

The test system of this test is Plasmodium berghei. As to the kind of experiment: Screen against P. berghei liver stage (PbLuc), transformed with Luciferase, at 10uM. The following applies: tested at 10 uM. The class given is functional, HepG2.
As for `Cc1nnc(CN2CCN(C(C)c3nc(C4CC4)no3)CC2)o1` (stereo not drawn), the INHIBITION was -33.7%. Turning to `Cc1nc(C)n(CC2CCCN(CCC(=O)NC3CCCC3)C2)n1` (stereo not drawn), the INHIBITION is -8.11%. Under `CCCc1cc(C(=O)NCCC2=CCCCC2)[nH]n1` stands -73.5%. Then `COc1ccnc(N2C[C@H]3CC[C@@H](C2)N(CC2CCC2)C3=O)n1`, with 32.1%; and `C=Cn1ncc(CN2C[C@@H]3CCCN3C[C@@H]2CCSC)c1C`, with 30.8%. Then `CNC(=O)C1CN(c2cc(C)ncn2)CCN1Cc1ccccc1` (stereo not drawn), with -42%; and `CCN1CC2(CC1=O)CN(C(=O)c1ccco1)CCN(C(=O)N(C)C)C2` (stereo not drawn), with 5.14%.

In the case of `CNC(=O)C1(CCCc2ccccn2)CN(Cc2scnc2C)C1`, the INHIBITION is listed as 30.4%. Under `COc1cc(OC)cc(C(=O)NCc2nn(C)c3c2COCC3)c1` stands 24.2%; under `CC(C)Nc1nc(-c2ccccc2)nc2c1CCN(C(=O)CC#N)CC2`, 72%; under `OC(COCc1ccccc1Cl)CN1CCC(c2ccn[nH]2)CC1` (stereo not drawn), 48.2%.

As for `COc1cccc(-c2n[nH]c3c2CN(C(=O)c2ccncc2)CC3)c1`, the INHIBITION came out at -4.91%.

With `Cc1ccc(CN2Cc3cnn(C)c3C(COCC3CC3)C2)o1` (stereo not drawn), the INHIBITION came to 54.4%. Consider `O=C(CCNc1ncccn1)Nc1cc(C(F)(F)F)c[nH]c1=O`, for which the INHIBITION is given as -1.7%. Under `CCCn1nnnc1COC(=O)C1Cc2cc(Cl)ccc2O1` (stereo not drawn) stands 43.5%; under `O=C(NCCc1ccccn1)[C@@H]1CC[C@@H]2[C@@H](CCN2Cc2ccoc2)O1`, 59.9%.

Regarding `Cc1cnc(N2CCC3(CC2)CC3CN(C)Cc2cccnc2)nc1` (stereo not drawn), the INHIBITION came out at 71.6%.

Regarding `CCN(CC1CCOC1)C(=O)c1ccc(N2CCOCC2)c(F)c1` (stereo not drawn), the INHIBITION is given as 66.2%.

For `CC(C)c1nn(C)c(N(C)C)c1CNCCC(=O)N(C)C`, the INHIBITION was found to be 3.19%. Under `CC(C)(C)CN1CCCC(O)(CN2CCc3[nH]ncc3C2)C1=O` (stereo not drawn) stands 22.6%; under `C[C@]1(O)CN(Cc2cscn2)CC[C@@H]1Oc1cccc(F)c1`, 38.2%; under `COc1ccc(CC(=O)N2CC[C@@H]3CN(C)S(=O)(=O)[C@@H]3CC2)cc1`, 37.5%. Then `CC(C)c1nccn1C1CCCN(C(=O)c2ccc3c(c2)COC3)C1` (stereo not drawn), with -49.5%; and `CS(=O)(=O)N1CCCC12CCCN(C(=O)c1ccncc1)C2` (stereo not drawn), with 10.7%; and `CN(C(=O)CN1CCCC1Cc1ccccc1)c1ccccc1` (stereo not drawn), with 68%.

Regarding `CN(C)Cc1csc(-c2nccn2Cc2ccc(C(=O)O)cc2)c1`, the INHIBITION is given as 37.4%. Then `Cc1ccc(-c2n[nH]cc2CNCC2CCS(=O)(=O)C2)o1` (stereo not drawn), with -29.4%. `O=C(c1cscn1)N1CCC2(CC1)CN(c1ccccn1)CCO2`: the INHIBITION amounted to 34.6%. Regarding `CC1CN(C(=O)c2cscn2)c2ccccc2S1` (stereo not drawn), the INHIBITION amounted to 63.7%. Consider `COc1ccc(CN2CCn3cc(CNC(=O)CC4CC4)nc3C2)cc1`, for which the INHIBITION is listed as 40.4%.

With `CC(C)C(NC(=O)Cn1ccc(=O)n(C)c1=O)c1ccc(F)cc1` (stereo not drawn), the INHIBITION was 53.8%. With `CCOc1ccc(CN2CC[C@@H]3CC[C@H](C2)N3)cc1CO`, the INHIBITION was 31.2%. Under `CC(C)(CCS(C)(=O)=O)CNC(=O)NC1CCCCC1(C)C` (stereo not drawn) stands -11.1%; under `CC(=O)N1N=C(c2cccs2)OC1C(=O)NCCc1cccc(Cl)c1` (stereo not drawn), 25.3%; under `CC(=O)N1CC(c2ccnc(Nc3nccs3)n2)C1`, 12.6%. Under `O=C1COc2ccc(C(=O)NS(=O)(=O)c3ccccc3F)cc2N1` stands 14.1%. In the case of `CCC(NC(=O)C1CC1)c1ccccc1OCC(=O)N1CCCC1` (stereo not drawn), the INHIBITION is given as 9.47%. Then `Cc1ccc(CN2CCC3(CC2)CN(C(=O)c2cnccn2)CCO3)o1`, with -14.2%; and `CSCC[C@H](NC(=O)CCn1ccc2c(Br)cccc21)C(=O)O`, with -2.13%; and `c1cnc(N2CCC3(CCCN(CC4CC4)C3)CC2)nc1`, with 61.1%. Turning to `CCN(CC)c1ccc(CNC(=O)C2(C)CCOCC2)cc1F`, the INHIBITION is -37.1%. Then `C[C@@H]1CN(C2(C(=O)N3CCCCCC3)Cc3ccccc3C2)C[C@H](C)O1`, with -0.182%; and `O=C(C1CCOCC1)N1CCC2(CC1)CN(c1ccsc1)C(=O)CO2`, with 74.2%. As for `Cc1nc(CN2CCCn3c(nc(Cn4ccnc4)cc3=O)C2)cs1`, the INHIBITION worked out at -16.6%.

On to `Fc1ccccc1CN1CCCN(c2ccc3cc[nH]c3n2)CC1`, for which the INHIBITION was 70.4%. Turning to `COCCCN1C(=O)CC[C@H]2CN(Cc3ccc4occc4c3)CC[C@H]21`, the INHIBITION is listed as 16.1%. Under `Cc1sc2nc(CCN)nc(N3CCN(S(C)(=O)=O)CC3)c2c1C` stands 67.5%; under `CN(C)CC(=O)N1CCCCC1c1nc(N)ncc1-c1ccccc1` (stereo not drawn), 12.3%. Then `Cc1cnn(C2CCCN(C(=O)Cc3cn4ccsc4n3)C2)c1` (stereo not drawn), with -9%; and `COCCC(=O)NC(C)(C(N)=O)c1cccc(Cl)c1` (stereo not drawn), with 26.4%. Regarding `CCc1nc(-c2cncnc2C2CCCNC2)no1` (stereo not drawn), the INHIBITION is reported as 20.25%. Under `CCc1nc(C2CCCN2CC(=O)Nc2cc(C)on2)no1` (stereo not drawn) stands 22.3%; under `O=c1ccc2c(n1CCN1CCCC1)CCN(Cc1ccoc1)CC2`, 8.47%; under `Cn1ncc2c(N3CCN(C(=O)c4ccsc4)CC3)ncnc21`, 21.6%. As to `CC(C)(C)C(=O)N1C[C@H](c2ccsc2)[C@H]2CN(C3CCCC3)CC[C@H]21`, the INHIBITION was 34.1%. Under `Cn1cccc1C(=O)N1CCc2ncnc(C3CC3)c2CC1` stands 35.8%; under `Cc1nc(C)n(C2CCCN(C(=O)c3ccc(OC(C)C)nc3)C2)n1` (stereo not drawn), 5.907%. Under `c1ccc(COC[C@H]2CC[C@H]3[C@H](CCN3Cc3ccccn3)O2)nc1` stands 50.9%. Then `CN(C)C(=O)Cn1cnc2c(Br)cccc2c1=O`, with -14.1%; and `CC(C)N(CCCNC(=O)C1CCCN(C(N)=O)C1)S(C)(=O)=O` (stereo not drawn), with 36.5%; and `COCCN1CCCC(Cc2ccc(N3CCOCC3)nn2)C1` (stereo not drawn), with -0.902%.

Turning to `CC(C)(C)C(O)CN1CCN(C(=O)c2cccc3[nH]ncc23)CC1` (stereo not drawn), the INHIBITION came to 69.8%. Under `COc1ccc(F)cc1CN1CCCC(c2cc(C(N)=O)[nH]n2)C1` (stereo not drawn) stands -2.42%; under `COc1ccc(CN2CCC3(CC2)CC(CC(=O)NC(C)C)CO3)cc1` (stereo not drawn), 18.6%. For the compound `Brc1ccc(-c2nnc(CN(Cc3cccs3)CC3CCCO3)o2)s1` (stereo not drawn), the INHIBITION worked out at 90.2%. Under `O=S(=O)(c1ccccc1)N1CCN(CCn2ccnc2)CC1` stands -26.6%; under `Cc1cccc2nc(CSCC(=O)Nc3nnc(C(C)C)s3)cc(=O)n12`, 24.5%; under `O=C(COc1ccc2c(c1)CCC2)N1CCCC1c1ccc[nH]1` (stereo not drawn), -38.6%. Under `O=C1O[C@@H]2CN(Cc3ccncc3)C[C@@H]2N1CCCN1CCOCC1` stands -43.5%; under `CN(Cc1cscn1)C1CCCN(c2cccnn2)C1` (stereo not drawn), 15.5%. Then `CN1CCCN(C(=O)c2cccn2-c2ccc3c(c2)OCCO3)CC1`, with 6.99%; and `Cc1nc(C)c(CC(=O)NCc2ccc(F)cc2)s1`, with -2.39%.

For the compound `COCCN1CCc2cc(C(=O)NCC3CC3)c(NC(C)C)nc2CC1`, the INHIBITION is recorded as 51.6%.

The record behind these values is ChEMBL document CHEMBL4513216, “Probing the Open Global Health Chemical Diversity Library for Multistage-Active Starting Points for Next-Generation Antimalarials” (ACS Infect Dis, 2020).
